From PubChem BioAssay AID977606 (Broad Institute, 2014) come the findings set out here.

Hit rate of the full screen: of about 1,500 compounds, about 430 (29%) were called active. How the calls were made is not given here. Not all results are given here. Results with a measured potency or affinity are listed apart.

This test can be described thus: glucose-independent GLuc insulin release activation – cell-based, INS-1E, Gaussia luciferase, luminescence, cherry-pick, counter-screen for glucose-dependent insulin secretion activators, dose response (AID 977606). Conditions: INS-1E Gaussia luciferase insulin secretion, no glucose, 100% = twice neutral-control luminescence; series mostly up to 35 µM. In general terms: The purpose of a counterscreen is to sort out artefacts and off-target activity.
Take `O=C(CCCC(=O)c1ccccc1)NCc1ccccc1`: the call was inactive.
`CCCn1c(=O)c(C(=O)NCc2ccccc2)c(O)c2ccccc21`: the call was inactive.
As to `O=C(CCc1nc2ccccc2c(=O)[nH]1)NNC(=O)c1cccc(Cl)c1`, the molecule was called inactive.
The same measure for `CCOc1ccc(CCNC(=O)COC(=O)c2nccnc2N)cc1OCC`: “inactive”; for `COc1ccccc1C(C)NS(=O)(=O)c1ccc(Cl)nc1` (stereo unspecified): “inactive”.
As to `COc1ccc(S(=O)(=O)N2CCC(C(=O)NCc3ccccn3)CC2)cc1OC`, the outcome was inactive.
For `CN(C)CCCN(C(=O)CCOc1ccccc1)c1nc2ccc(F)cc2s1`, the result was inactive.
Take `COc1cc2c(cc1OC)CN(C(=O)CNS(=O)(=O)c1ccc(C)c(C)c1)CC2`: the outcome was inactive.
As for `Cc1ccc(-c2[nH]nc3c2C(c2cccnc2)C(C#N)=C(N)O3)cc1` (stereo unspecified), the call was inactive.
Take `CC(=O)c1c(O)c2cccc3c2n(c1=O)CCC3`: the call was inactive.
For the molecule `O=C(NCCC1CCCCN1S(=O)(=O)c1ccc(F)cc1)C(=O)NCc1cccnc1` (stereo unspecified), the outcome was inactive.
With `Cc1cccnc1NC(=O)c1ccc(S(=O)(=O)N2CCCCC2)cc1`, the outcome was inactive.
In the case of `CCOc1ccc(NC(=O)[C@@H](NC(=O)OCc2ccccc2)[C@@H](C)CC)cc1`, the outcome was inactive.
On to `CCOc1cc(OCC)cc(C(=O)Nc2cccnc2)c1`, for which the result was inactive.
For the molecule `Cc1ccc2c(=O)cc(C(=O)NC3CCS(=O)(=O)C3)oc2c1C` (stereo unspecified), the molecule was classed as inactive.
For `CCOC(=O)N1CCN(C(=O)COc2ccccc2OC)CC1`, the molecule was classed as inactive.
The same measure for `CN1CCCCCC1C(=O)N1CCC(N2CCC(C(=O)N3CCOCC3)CC2)CC1` (stereo unspecified): “inactive”; for `O=C(Nc1ncn[nH]1)c1ccc(Cl)c(Cl)c1`: “inactive”; for `Cc1ccc(C(=O)Nc2cccc(C(=O)N/N=C/c3ccc(F)cc3)c2)cc1`: “inactive”.
The same measure for `C/C(=N/NC(=O)c1ccc(Br)s1)c1ccncc1`: “inactive”; for `C/C(=N/NC(=O)c1ccc(Br)o1)c1ccncc1`: “inactive”; for `COc1ccc(CC(=O)N2CCc3cc(OC)c(OC)cc3C2)cc1`: “inactive”.
The same measure for `COc1cccc(-n2c(=O)c3ccccc3n(CC(=O)NCC3CCCO3)c2=O)c1` (stereo unspecified): “inactive”; for `O=S(=O)(c1ccc(-c2csc(Nc3ccc(Br)cc3)n2)cc1)N1CCCC1`: “inactive”.
For `O=c1[nH]nc(-c2ccc(F)cc2)cc1Cc1cccs1`, the call was inactive.
For the molecule `CCOCC(=O)Nc1c(C(=O)OCC)oc2ccccc12`, the call was inactive.
In the case of `CCCCNC(=O)c1ccccc1NC(=O)C1=C(C)OCCS1`, the molecule was called inactive.
As to `CCCCNC(=O)C1(C)CCN1C(=O)Cc1cccc2ccccc12` (stereo unspecified), the result was inactive.
Consider `COc1ccc(CNC(=O)CN2C(=O)NC3(CCCCCC3)C2=O)cc1`, for which the molecule was called inactive.
The same measure for `CCOC(=O)C1=C(COC(=O)c2cccs2)NC(=O)NC1C` (stereo unspecified): “inactive”; for `CCOc1ccc(CCNC(=O)COC(=O)c2cccc(N(C)C)c2)cc1OCC`: “inactive”.
Turning to `O=S(=O)(NCc1ccccc1)c1ccc(-n2cccn2)cc1`, the call was inactive.
With `CCCCc1nc(N)c(C#N)c(-c2ccco2)c1CCC`, the result was inactive.
With `CC(C)n1cc(/C(N)=N/O)c(=O)n(Cc2ccccc2)c1=O`, the call was inactive.
As to `CCCc1nc(N)sc1C(=O)OCC`, the call was inactive.
For the molecule `Cc1nc2ccccc2c2nc(NC(=O)C(F)(F)F)nn12`, the call was inactive.
Turning to `COC(=O)C[C@@H]1C=C[C@H](NC(=O)Cc2ccccn2)[C@@H](CO)O1`, the molecule was called inactive.
Take `CCCOC(=O)Nc1ccc(S(=O)(=O)Nc2ncccn2)cc1`: the outcome was inactive.
Turning to `CCCc1cc(=O)oc2cc(C)cc(OCC(=O)Nc3ccc(S(N)(=O)=O)cc3)c12`, the molecule was classed as inactive.
Consider `Cc1[nH]n(-c2ccc(Br)cc2)c(=O)c1/C=N/NC(=O)c1ccccc1`, for which the molecule was called inactive.
For `Cn1cc(Br)c(C(=O)NNC(=O)c2ccccc2)n1`, the molecule was classed as inactive.
The same measure for `O=S(=O)(c1ccc(NCCCO)nc1)N1CCOCC1`: “inactive”; for `CCOc1ncccc1C(=O)OCC(=O)NCCc1ccc(S(N)(=O)=O)cc1`: “inactive”.
On to `CCOC(=O)c1cn(-c2ccccc2)nc1-c1ccncc1`, for which the molecule was called inactive.
Turning to `COCCNc1nc(NCCCN(C)C)c2sccc2n1`, the molecule was classed as inactive.
The same measure for `CCCc1nnc2n1N=C(c1ccc(OC)c(OC)c1)CS2`: “inactive”.
Regarding `O=S(=O)(c1cccs1)N1CN(C2CCCCC2)c2nc3ccccc3nc21`, the call was inactive.
The same measure for `Cc1nc(N)c(C#N)c(-c2cccnc2)c1-c1ccccc1`: “inactive”; for `O=C1NC(c2ccccc2)c2c(-c3ccccc3)n[nH]c21` (stereo unspecified): “inactive”; for `C=CCN1C(=O)c2n[nH]c(COC)c2C1c1ccc(F)cc1` (stereo unspecified): “inactive”.
For `CNC(=O)C(=O)NCC1OCCCN1S(=O)(=O)c1ccc(F)cc1C` (stereo unspecified), the outcome was inactive.
`COc1ccc(-c2ocnc2C(=O)Nc2ccc(N3CCOCC3)cc2N2CCOCC2)cc1OC`: the call was inactive.
In the case of `O=C(Cc1ccsc1)NNC(=O)c1ccccc1Cl` it was “inactive”; in that of `C/C=C1\COC(C(=O)NCc2ccccc2)(C(F)(F)F)C=C1C=C(C)C` (stereo unspecified), “inactive”.
Regarding `CCC(CC)NC(=O)CN1CCN(S(=O)(=O)c2cccs2)CC1`, the molecule was classed as inactive.
In the case of `COc1ccc(CCNC(=O)CCCc2nnc3n(C)c(=O)c4sccc4n23)cc1OC` it was “inactive”.
In the case of `Cc1cc(Oc2cccnc2)ccc1NC(=O)Cc1cn(C)c2ccccc12`, the result was inactive.
Regarding `Cc1ccc2c(c1)N(C(C)C(=O)NCc1cccs1)C(=O)CO2` (stereo unspecified), the molecule was classed as inactive.
With `CCCn1c(C)cc(C)c(C#N)c1=O`, the molecule was called inactive.
In the case of `C[C@H](CO)N1C[C@H](C)[C@@H](CN(C)C(=O)CC2CC2)Oc2cc(C#CC(C)(C)O)ccc2S1(=O)=O` it was “inactive”; in that of `COc1ccccc1-c1cnc2c(c1)C(=O)N([C@H](C)CO)C[C@@H](C)[C@@H](CN(C)C(C)=O)O2`, “inactive”; in that of `C[C@H]1CN([C@@H](C)CO)C(=O)c2cc(C#CCc3ccccc3)cnc2O[C@@H]1CN(C)C(=O)C1CC1`, “inactive”.
The same measure for `COCC(=O)N(C)C[C@H]1Oc2cc(Br)ccc2S(=O)(=O)N([C@H](C)CO)C[C@H]1C`: “inactive”; for `Cc1c(P(=S)(c2ccccc2)c2ccccc2)[n+]2ccccc2n1C/C=C/c1ccccc1`: “inactive”.
Consider `COc1cc2c(cc1OC)-c1cc(Nc3ccccc3Br)nc(=O)n1CC2`, for which the call was inactive.
The same measure for `CCNc1nc(C)nc2c1oc1ccccc12`: “inactive”; for `O=C(COC(=O)c1ncc(Cl)c(Cl)c1Cl)NC1CCS(=O)(=O)C1` (stereo unspecified): “inactive”.
The same measure for `Fc1ccccc1-c1nnc2ccc3ccccc3n12`: “inactive”; for `O=c1c2ccccc2nnn1Cc1ccccc1`: “inactive”; for `CCc1nc2n[nH]c(N)c2c2c1CCCC2`: “inactive”.
Regarding `COCCNc1nc(NCCCN2CCCC2=O)c2sccc2n1`, the result was inactive.
